# In PubChem BioAssay (NCI):
# The panel holds about 83,000 compounds, 20% with a hit somewhere; the sample as a whole holds those more often.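 The endpoint reported here, percent growth, reads 100 for growth as untreated, 0 for no net growth and -100 for all cells dead.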 A number with no mark means an inactive call. Active and inactive are the calls of the source. How the source made its calls: active means growth percent below 10; inactive means the rest.
# Test system: HL-60(TB) leukemia
# Test: NCI-60 one-dose screen, 48 h (100 = growth as untreated, 0 = no growth, -100 = all killed)
# Details: 10 µM unless noted
row,Structure (SMILES),growth
1,CCc1c(Nc2ccc(C)cc2)[nH]c(N)nc1=S,99.8%
2,Cc1cc2c(-c3nc4ccccn4c3NC3CCCCC3)c(O)c(O)cc2c(O)c1-c1c(C)cc2c(-c3nc4ccccn4c3NC3CCCCC3)c(O)c(O)cc2c1O,29.1%
3,O=c1nc(NO)[nH]c(=O)n1Cc1ccccc1,105%
4,COC1/C=C/OC2(C)Oc3c(C)c(O)c4c(O)c(c(C=NOC(c5ccccc5)c5ccccc5)c(O)c4c3C2=O)NC(=O)/C(C)=C/C=C/C(C)C(O)C(C)C(O)C(C)C(OC(C)=O)C1C (centres undefined),-13.8% (active)
5,CC(=O)OC[C@]12CC[C@@H](c3cn(Cc4ccc(Cn5cc([C@@H]6CC[C@]7(COC(C)=O)CC[C@]8(C)[C@H](CC[C@@H]9[C@@]%10(C)CC[C@H](OC(C)=O)C(C)(C)[C@@H]%10CC[C@]98C)[C@@H]67)nn5)cc4)nn3)[C@@H]1[C@H]1CC[C@@H]3[C@@]4(C)CC[C@H](OC(C)=O)C(C)(C)[C@@H]4CC[C@@]3(C)[C@]1(C)CC2,90.5%
6,N#CSCC1CC(O)(c2ccccc2)CC(c2ccc(F)cc2)O1 (centres undefined),-38.7% (active)
7,C=CC(=O)Nc1cccc(Oc2nccc(Nc3nnc(C4CC4)s3)n2)c1,78%
8,COc1ccccc1-[n+]1cc(-c2ccc(-c3ccccc3)cc2)n2c1CCCCC2,-27.7% (active)
9,Cc1cc(NC(=O)c2cnc(N3CCN(CCOCCOCCOCCOCCC(=O)N[C@H](C(=O)N4C[C@H](O)C[C@H]4C(=O)N[C@@H](C)c4ccc(-c5scnc5C)cc4)C(C)(C)C)CC3)cn2)c2ncccc2c1,-21.1% (active)
10,CCN(CCCCCCN1CC(=O)N(CCCCCCN(CC)Cc2ccccc2OC)CC1=O)Cc1ccccc1OC,60.6%
11,O=S1(=O)C=C(c2ccccc2)C(c2ccccc2)=C1,-16.3% (active)
12,CC(=O)Nc1nonc1-c1nc2ccccc2n1Cc1ccc(C(C)(C)C)cc1,56.8%
13,COc1cc(C2CC(c3ccc(Nc4nc(Nc5ccc(Cl)cc5)nc(Nc5ccc(Cl)cc5)n4)cc3)=NN2C(C)=O)cc(OC)c1OC (centres undefined),95.2%
14,CC(=O)Oc1csc(N(C(C)=O)c2cccc(C(F)(F)F)c2)n1,107%
15,Nc1nc(Nc2ccccc2)c(C=Nc2ccccc2)c(=O)[nH]1,98.9%
16,C[C@H]1[C@H](C)CC[C@]2(C(=O)N3CCN(C)CC3)CC[C@]3(C)C(=CC[C@@H]4[C@@]5(C)C/C(=C/c6cccnc6)C(=O)C(C)(C)[C@@H]5CC[C@]43C)[C@H]12,-54.4% (active)
17,CNC(=O)c1cc(Oc2ccc(NC(=O)c3nc(S(C)(=O)=O)n(C)c3-c3ccc(F)cc3)cc2)ccn1,69.8%
18,COc1ccc(-c2nc3sc(-c4cc(OC)c(OC)c(OC)c4)nn3c2/C=C2/C(=O)Nc3ccc(F)cc32)cc1,35.8%
19,O=C(N/N=C/c1cc(Cl)ccc1O)c1ccccc1Nc1ccnc(C(F)(F)F)c1,39.3%
20,CSc1nc(C)c([N+](=O)[O-])c(N)n1,90.2%
21,Cc1cc(C(=O)Nc2ncc(Cc3cccc(C(F)(F)F)c3)s2)c2ccccc2n1,-33.8% (active)
22,COc1cc2ncnc(Nc3ccc(O)cc3)c2cc1OC,83.5%
23,CCN(CC)CC(=O)Nc1c(C)cccc1C,107%
24,CCCCn1c(-c2ccc(C(=O)O/N=C(\N)c3ccc(OC)cc3)cc2)nc(-c2ccccc2)c1-c1ccccc1,-62.5% (active)
